Assay [1] is described as follows: qHTS assay to identify small molecule agonists of the peroxisome proliferator-activated receptor delta (PPARd) signaling pathway - cell viability counter screen (AID 743211). Also: % is scaled to controls: 0 for no effect and ±100 for the full control effect; nearly all actives have a fitted effect of over 55% in size. The method, boiled down: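 Counter screen for cytotoxicity run in parallel with the PPARd reporter screen. Beta-lactamase reporter HEK293H cells exposed to compounds 17 h; ATP-based CellTiter-Glo luminescence quantified viability.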
(In general: Quantitative high-throughput screening tests each substance at several concentrations.)

Assay [2] concerns the target Peroxisome proliferator-activated receptor delta (Homo sapiens) (UniProt Q03181). In words: qHTS assay to identify small molecule agonists of the peroxisome proliferator-activated receptor delta (PPARd) signaling pathway (AID 743212; calls by dose curve; also: % is scaled to controls: 0 for no effect and ±100 for the full control effect). Summed up:
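Read-out: beta-lactamase FRET fluorescence after 2 h room-temperature incubation with LiveBLAzer B/G substrate. Cells were HEK293H carrying a UAS-bla reporter for PPARd, treated at 37 C with DMSO-dissolved compounds.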

A short description of assay [3]: qHTS assay to identify small molecule antagonists of the peroxisome proliferator-activated receptor delta (PPARd) signaling pathway - cell viability counter screen (AID 743213). Also: % is scaled to controls: 0 for no effect and ±100 for the full control effect; nearly all actives have a fitted effect of over 50% in size. Summed up:
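Viability counter-screen, qHTS format: PPARd-bla HEK293H, L165041 300 nM final, 17 h compound exposure at 37 C, CellTiter-Glo luminescence after 30 min RT.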

The nature of assay [4]: qHTS assay to identify small molecule agonists of the farnesoid-X-receptor (FXR) signaling pathway - cell viability counter screen (AID 743218). Also: % is scaled to controls: 0 for no effect and ±100 for the full control effect; nearly all actives have a fitted effect of over 45% in size. The method, boiled down:
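Luminescence from CellTiter-Glo, read after 30 min at RT, reports viability of GeneBLAzer FXR-UAS-bla HEK 293T cells treated 16 h with compounds in the wells used for the beta-lactamase reporter.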

Assay [5] has as its target Bile acid receptor (Homo sapiens) (UniProt Q96RI1). In words: qHTS assay to identify small molecule agonists of the farnesoid-X-receptor (FXR) signaling pathway (AID 743220; active = well fitted activation curve with a large enough effect in the signal ratio in the repeat runs, not every such curve was filed as active; the % refers to the signal ratio; also: % is scaled to controls: 0 for no effect and ±100 for the full control effect). The method, boiled down:
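FXR-UAS-bla HEK 293T cells carrying a UAS-driven beta-lactamase reporter were plated for 5 h at 37C/5% CO2, then exposed to DMSO-dissolved Tox21 10K compounds for 16 h at 37C. A LiveBLAzer B/G FRET substrate was loaded for 2 h at room temperature before fluorescence reading.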

Assay [6] can be described thus: qHTS assay to identify small molecule antagonists of the farnesoid-X-receptor (FXR) signaling pathway - cell viability counter screen (AID 743221; active = well fitted cell-killing curve with a large enough effect in the repeat runs, not every such curve was filed as active; also: % is scaled to controls: 0 for no effect and ±100 for the full control effect; nearly all actives have a fitted effect of over 50% in size). Summed up: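 Multiplexed counter screen: viability of FXR-bla HEK 293T cells under agonist stimulation by chenodeoxycholic acid (50 uM, final) and test compound for 16 h at 37 C, measured by CellTiter-Glo luminescence in the reporter wells.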

Assay [7] can be described thus: qHTS assay to identify small molecule agonists of the vitamin D receptor (VDR) signaling pathway - cell viability counter screen (AID 743224). Also: series mostly up to about 63 µM; % is scaled to controls: 0 for no effect and ±100 for the full control effect; nearly all actives have a fitted effect of over 50% in size. The method, boiled down: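 Cytotoxicity counter screen: VDR-bla cells, 16 h compound exposure at 37C, 5% CO2; CellTiter-Glo luminescence, 30 min RT, same wells as bla read.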
Assay [8] in a line: qHTS assay to identify small molecule antagonists of the vitamin D receptor (VDR) signaling pathway - cell viability counter screen (AID 743225). Also: % is scaled to controls: 0 for no effect and ±100 for the full control effect; nearly all actives have a fitted effect of over 50% in size. The method, boiled down:
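HEK293T VDR-bla; cpd + 1a,25-(OH)2D3 3 nM final, 16 h 37C/5% CO2; B/G FRET substrate 2 h RT; then CellTiter-Glo 30 min RT, luminescence.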

Assay [9] can be described thus: qHTS assay to identify small molecule agonists of the NFkB signaling pathway - cell viability counter screen (AID 1159515; calls by dose curve; also: series mostly up to about 61 µM; % is scaled to controls: 0 for no effect and ±100 for the full control effect; nearly all actives have a fitted effect of over 55% in size). The method, boiled down: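 ME-180 NFkB-bla cells, 2,000/well; overnight attach; compound 5 hr, 37 C/5% CO2; LiveBLAzer substrate 1.5 hr RT; then CellTiter-Glo in same wells, 30 min RT, luminescence read.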
Assay [10] can be described thus: qHTS assay to identify small molecule agonists of the endoplasmic reticulum stress response signaling pathway - cell viability counter screen (AID 1159517; calls by dose curve). Summed up:
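Steps: seed 1,500 ESRE-bla HeLa cells per well; incubate overnight at 37 C, 5% CO2; add compounds in DMSO for 5 hr; run FRET substrate 2 hr RT; add CellTiter-Glo, wait 30 min, read luminescence.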

The nature of assay [11]: qHTS assay to identify small molecule antagonists of the retinoid-related orphan receptor gamma (ROR-gamma) signaling pathway - cell viability counter screen (AID 1159520). Summed up: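 Tet-on ROR gamma CHO cells were given compounds for 2 hr, then doxycycline hyclate at 1 uM final, and incubated 16 hr at 37 C. Viability was measured as ATP content by CellTiter-Glo luminescence.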

Assay [12] has as its target Nuclear receptor ROR-gamma (Homo sapiens) (UniProt P51449). In words: qHTS assay to identify small molecule antagonists of the retinoid-related orphan receptor gamma (ROR-gamma) signaling pathway (AID 1159521; also: nearly all actives have a fitted effect of over 50% in size; also: potency is read from the fitted curve at half-maximal effect). The method, boiled down: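 Cells were plated, rested 4 h at 37 C, exposed to compounds for 2 h, then given 1 uM final doxycycline hyclate to induce RORγ expression. After 16 h, ONE-Glo luminescence from the ROR response element reporter was measured.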

The nature of assay [13]: qHTS assay to identify small molecule agonists of the AP-1 signaling pathway - cell viability counter screen (AID 1159525; calls by dose curve; also: nearly all actives have a fitted effect of over 55% in size). Summed up:
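Same-well cytotoxicity counter screen of the Tox21 10K library in ME-180 cells. The readout is ATP-dependent luminescence after 5 h compound treatment. Data are normalised to DMSO and tetra n-octyl ammonium bromide controls.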

The target of assay [14] is Peroxisome proliferator-activated receptor delta (Homo sapiens) (UniProt Q03181). In words: qHTS assay to identify small molecule antagonists of the peroxisome proliferator-activated receptor delta (PPARd) signaling pathway (AID 743215; active = well fitted inhibition curve with a large enough effect in the signal ratio in the repeat runs, not every such curve was filed as active; the % refers to the signal ratio;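 also: cells stimulated with agonist L165041 at 300 nM final during compound exposure; series mostly up to about 62 µM; % is scaled to controls: 0 for no effect and ±100 for the full control effect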). The method, boiled down: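 HEK293H GeneBLAzer PPARd UAS-bla reporter cells; cpd + L165041 300 nM final, 17 h 37 C; LiveBLAzer B/G FRET substrate 2 h RT; fluorescence intensity read-out. Antagonist mode.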

For assay [15], the target named is Vitamin D3 receptor (Homo sapiens) (UniProt P11473). As to the kind of experiment: qHTS assay to identify small molecule agonists of the vitamin D receptor (VDR) signaling pathway (AID 743222; calls by dose curve; also: % is scaled to controls: 0 for no effect and ±100 for the full control effect). Summed up:
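Beta-lactamase reporter readout (LiveBLAzer B/G FRET, 2 h RT) in VDR-bla cells after 16 h compound treatment at 37C, 5% CO2; cells pre-incubated 4 h before pin transfer of DMSO solutions.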

Assay [16] has the same target. As to the kind of experiment: qHTS assay to identify small molecule antagonists of the vitamin D receptor (VDR) signaling pathway (AID 743223; active = well fitted inhibition curve with a large enough effect in the signal ratio in the repeat runs, not every such curve was filed as active; the % refers to the signal ratio; also: % is scaled to controls: 0 for no effect and ±100 for the full control effect). The method, boiled down: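 Cells carrying a VDR-driven beta-lactamase reporter (VDR-bla) were co-treated with compound and 3 nM final 1alpha,25-dihydroxyvitamin D3 for 16 h at 37C; reporter activity was measured as FRET substrate fluorescence after 2 h at room temperature.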

Assay [17] addresses Retinoic acid receptor RXR-alpha (Homo sapiens) (UniProt P19793). As to the kind of experiment: qHTS assay to identify small molecule agonists of the RXR signaling pathway (AID 1159527; calls by dose curve; also: % is scaled to controls: 0 for no effect and ±100 for the full control effect; nearly all actives have a fitted effect of over 35% in size). The method, boiled down:
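Cells plated at 2,000/well, rested 5 hr at 37 C, pin-dosed with DMSO compound solutions, incubated 16 hr, then loaded with B/G FRET substrate for 2 hr at RT before dual-emission fluorescence reading.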

A short description of assay [18]: qHTS assay to identify small molecule agonists of the AP-1 signaling pathway (AID 1159526; calls by dose curve; also: % is scaled to controls: 0 for no effect and ±100 for the full control effect).
Assay [19] in a line: qHTS assay to identify small molecule agonists of the endoplasmic reticulum stress response signaling pathway (AID 1159516; active = well fitted activation curve with a large enough effect in the signal ratio in the repeat runs, not every such curve was filed as active; the % refers to the signal ratio; also: % is scaled to controls: 0 for no effect and ±100 for the full control effect). Summed up:
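HeLa ESRE-bla reporter line; cpd 5 h, 37 C/5% CO2; LiveBLAzer B/G FRET substrate 2 h RT; ex 405, em 460/530 nm.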

For assay [20], the target named is Bile acid receptor (Homo sapiens) (UniProt Q96RI1). In words: qHTS assay to identify small molecule antagonists of the farnesoid-X-receptor (FXR) signaling pathway (AID 743217; active = well fitted inhibition curve with a large enough effect in the signal ratio in the repeat runs, not every such curve was filed as active; the % refers to the signal ratio; also: % is scaled to controls: 0 for no effect and ±100 for the full control effect). The method, boiled down: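 Read-out: beta-lactamase FRET fluorescence (LiveBLAzer B/G substrate, 2 h, room temperature) in GeneBLAzer FXR-UAS-bla HEK 293T cells. Compounds were co-dosed with 50 uM chenodeoxycholic acid (final) and incubated 16 h at 37 °C.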

Structures are written as SMILES. Records with an inconclusive call do not appear. Values without a mark were called inactive. Calls of active or inactive are those of the source. Unless noted, calls follow the shape of the dose curve; as a rule, active = well fitted curve in the direction sought with a large enough effect in the repeat runs; inconclusive = weak or mixed curves; inactive = no such curve, though single readings can be large; an effect the other way counts as inactive or inconclusive.

Sequence of Bile acid receptor (Homo sapiens) (Q96RI1 whole entry, looked up): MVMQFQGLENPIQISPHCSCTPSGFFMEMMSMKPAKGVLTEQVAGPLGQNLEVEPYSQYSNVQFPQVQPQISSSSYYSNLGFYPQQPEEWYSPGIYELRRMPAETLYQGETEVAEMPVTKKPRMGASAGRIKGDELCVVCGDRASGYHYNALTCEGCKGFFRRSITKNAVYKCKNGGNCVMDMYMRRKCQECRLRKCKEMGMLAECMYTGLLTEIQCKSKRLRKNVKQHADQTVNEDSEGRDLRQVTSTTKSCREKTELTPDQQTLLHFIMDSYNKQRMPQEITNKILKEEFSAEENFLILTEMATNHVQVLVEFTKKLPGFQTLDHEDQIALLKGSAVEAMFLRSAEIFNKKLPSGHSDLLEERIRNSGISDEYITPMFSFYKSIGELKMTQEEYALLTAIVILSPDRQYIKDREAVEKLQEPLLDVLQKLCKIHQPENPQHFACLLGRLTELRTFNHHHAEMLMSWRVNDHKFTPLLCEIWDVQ
Sequence of Peroxisome proliferator-activated receptor delta (Homo sapiens) (Q03181 whole entry, looked up): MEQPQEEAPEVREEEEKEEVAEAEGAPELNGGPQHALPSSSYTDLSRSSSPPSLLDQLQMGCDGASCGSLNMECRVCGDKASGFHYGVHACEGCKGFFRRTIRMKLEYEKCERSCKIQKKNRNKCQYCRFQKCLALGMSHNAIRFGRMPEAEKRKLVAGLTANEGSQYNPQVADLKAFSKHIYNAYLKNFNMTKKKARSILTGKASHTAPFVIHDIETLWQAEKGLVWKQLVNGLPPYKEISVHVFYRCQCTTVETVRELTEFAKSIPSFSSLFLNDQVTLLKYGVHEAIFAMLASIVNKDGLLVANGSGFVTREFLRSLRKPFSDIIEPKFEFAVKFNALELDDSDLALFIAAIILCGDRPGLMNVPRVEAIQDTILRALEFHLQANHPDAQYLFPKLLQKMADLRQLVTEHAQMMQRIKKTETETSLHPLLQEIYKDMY
Sequence of Vitamin D3 receptor (Homo sapiens) (P11473 whole entry, looked up): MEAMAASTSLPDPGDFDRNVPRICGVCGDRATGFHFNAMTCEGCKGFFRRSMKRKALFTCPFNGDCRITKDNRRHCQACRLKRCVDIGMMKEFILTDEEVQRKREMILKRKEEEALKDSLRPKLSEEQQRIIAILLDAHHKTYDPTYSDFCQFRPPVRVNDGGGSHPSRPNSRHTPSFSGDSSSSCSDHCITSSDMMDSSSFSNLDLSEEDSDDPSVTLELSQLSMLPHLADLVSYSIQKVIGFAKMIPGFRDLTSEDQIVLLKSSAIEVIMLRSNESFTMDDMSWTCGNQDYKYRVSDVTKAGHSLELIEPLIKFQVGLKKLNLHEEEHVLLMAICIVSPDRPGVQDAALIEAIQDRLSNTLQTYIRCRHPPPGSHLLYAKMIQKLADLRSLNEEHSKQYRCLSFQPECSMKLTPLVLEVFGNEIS
Sequence of Retinoic acid receptor RXR-alpha (Homo sapiens) (P19793 whole entry, looked up): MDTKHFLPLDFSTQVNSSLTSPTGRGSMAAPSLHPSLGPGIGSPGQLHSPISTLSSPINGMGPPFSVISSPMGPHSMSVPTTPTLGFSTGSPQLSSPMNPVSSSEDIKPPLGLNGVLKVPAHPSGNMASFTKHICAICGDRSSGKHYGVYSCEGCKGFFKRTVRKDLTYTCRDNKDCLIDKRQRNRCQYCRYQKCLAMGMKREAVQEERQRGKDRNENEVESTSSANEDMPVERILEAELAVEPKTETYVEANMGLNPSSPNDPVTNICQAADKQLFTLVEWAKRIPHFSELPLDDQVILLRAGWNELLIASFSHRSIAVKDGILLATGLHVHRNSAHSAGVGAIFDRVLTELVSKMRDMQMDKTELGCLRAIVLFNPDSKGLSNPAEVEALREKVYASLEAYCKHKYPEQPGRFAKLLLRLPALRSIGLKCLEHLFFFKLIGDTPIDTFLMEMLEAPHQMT

For `N#CCc1cccc(C(F)(F)F)c1`, the Potency entry in assay [1], in assay [3], in [4], in [6], in assay [7] and in assay [8] was “inactive” each time. The Potency result in assay [9], in assay [11], in assay [12] and in [13] was “inactive” in each case. Also, the outcome in assay [2], in assay [5] and in assay [10] was inactive.
As for `NC[C@H]1O[C@H](O[C@H]2[C@H](O)[C@@H](O[C@H]3O[C@H](CO)[C@@H](O)[C@H](N)[C@H]3O)[C@H](N)C[C@@H]2N)[C@H](O)[C@@H](O)[C@@H]1O`, the activity change, negative = cytotoxicity in [1] was -7.03% [at 5.95 µM]; in assay [6], -10.3% [at 5.95 µM]; in [7] it was -10.2% [at 5.95 µM]; in [10], -9.96% [at 6.95 µM]. The activation in [2] is -4.29% [at 5.95 µM]; in assay [15], -7.13% [at 6.01 µM]; in assay [17], 3.4% [at 6.98 µM]. Moreover, the viability change, negative = cytotoxic in assay [3] is -5.87% [at 6.26 µM]; in assay [4] it was 5.82% [at 5.95 µM]; in [13], -4.71% [at 6.97 µM]. Besides, in assay [14], the ratio activity, negative = inhibition was 3.27% [at 6.26 µM]. The values for the activity change, negative = inhibition in [16] and in [12] were 5.88% [at 6.95 µM] and -16.2% [at 8.39 µM], respectively. For the same compound, the activity, negative = cytotoxic in assay [9] was -4.89% [at 6.95 µM].
For `CCCCCCCCCC(=O)OCC`, the Potency result in assay [1], in [3], in assay [4], in assay [6], in assay [16] and in assay [7] was “inactive” each time. For the same compound, the Potency entry in assay [8], in assay [9], in assay [11], in assay [12], in assay [13] and in assay [18] was “inactive” in each case. The call in assay [2], in [15] and in assay [10] was inactive.
`CC(=O)O[C@H]1C[C@@H]2CC[C@@H]3[C@H](CC[C@@]4(C)[C@H]3C[C@H]([N+]3(C)CCCCC3)[C@@H]4OC(C)=O)[C@@]2(C)C[C@@H]1N1CCCCC1`: the Potency entry in [1], in [3], in assay [4], in [6], in assay [7] and in [8] was “inactive” throughout. Further, the Potency entry in assay [9], in assay [19], in [12], in assay [13] and in assay [17] was “inactive” each time. For the same compound, the result in [2], in assay [14], in assay [5] and in assay [10] was inactive.
For the compound `Cc1ccc(C)o1`, the Potency result in assay [1], in assay [3], in [4], in assay [6], in [16] and in assay [7] was “inactive” in each case. The Potency result in assay [9], in assay [11], in assay [12], in [13] and in [18] was “inactive” each time. Moreover, the call in assay [14], in assay [20], in assay [5], in assay [15] and in assay [10] was inactive.
As for `CC(C)CC=O`, the Potency entry in assay [1], in assay [4], in [6], in assay [7], in assay [9] and in assay [11] was “inactive” each time. Further, the Potency entry in assay [12], in assay [13] and in assay [18] was “inactive” throughout. For the same compound, the compound was classed as inactive in assay [2], in assay [20], in [5], in assay [15] and in [10].
Consider `C=Cc1c(C)c2cc3[nH]c(cc4nc(cc5nc(cc1[nH]2)C(C)=C5CCC(=O)O)C(CCC(=O)O)=C4C)c(C)c3C=C`, for which the call in assay [2], in assay [15] and in assay [10] was inactive. The Potency entry in assay [3], in [4], in assay [6], in assay [8], in [9] and in assay [19] was “inactive” throughout. The Potency result in assay [13] is “inactive”. Also, the Potency in assay [12] is 26.6 µM (active).
On to `CCCCOC(=O)/C=C\C(=O)OCCCC`, for which the Potency result in assay [1], in [4], in [6], in assay [16], in assay [7] and in assay [8] was “inactive” throughout. Besides, the Potency result in [9], in [11], in assay [12], in assay [13] and in [18] was “inactive” each time. In addition, the outcome in assay [5], in assay [15] and in [10] was inactive.
As to `N[C@H]1C(O)O[C@H](CO)[C@H](O)[C@@H]1O` (some centres not stated), the Potency entry in assay [1], in assay [4], in assay [6], in [16], in [7] and in assay [8] was “inactive” each time. The Potency entry in assay [9], in assay [11], in assay [12], in [13] and in assay [18] was “inactive” each time. The compound was called inactive in [2], in assay [14], in assay [15] and in assay [10].

The values are drawn from PubChem BioAssay (Tox21).
